The text below walks through data of ChEMBL document CHEMBL1201862, “PubChem BioAssay data set” (2004).

SMILES strings stand for the structures. In all, about 1,300 compounds went through this assay and about 1,000 (77%) were called active. Another 7% or so got no clear call; they are omitted. The rule behind the calls is not given here. So high a share suggests a set chosen from earlier hits. The list is a sample of the results.

This experiment relates to Giardia. In words: qHTS of small molecules that selectively kill Giardia lamblia: Hit Validation. [Related pubchem assays (depositor defined):AID540272]. It is filed as functional. Conditions: read-out: Potency.
Regarding `CCCc1nnc(NC(=O)C2C(=O)c3cccc4c3N(CC4)C2=O)s1` (stereo unspecified), the AC50 is 16.3 µM (active).
